The panel holds about 79,000 compounds, 15% with a hit somewhere; the sample as a whole holds those more often. Values without a mark were called inactive. Calls of active or inactive are those of the source. No stated cut-off is given here; in the data, active means growth inhibition above about 70%; inactive means the rest.
Assays:
[1] = NCI Yeast Anticancer Drug Screen. Data for the rad50 strain (AID 155);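 further: 0% = growth of vehicle-only cultures of the same strain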; settings: S. cerevisiae rad50 strain growth inhibition, hits give high values
Summary of the method: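 Genetically altered yeast (DNA repair pathway); compound treatment; growth inhibition vs vehicle ctrl.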

[2] = NCI Yeast Anticancer Drug Screen. Data for the mec2-1 strain (AID 157); settings: S. cerevisiae mec2-1 strain, hits give high values
Summary of the method: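 Vehicle-treated cultures served as reference for growth inhibition of compound-exposed mec2-1 yeast.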

[3] = NCI Yeast Anticancer Drug Screen. Data for the sgs1 mgt1 strain (AID 161);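 further: 0% = growth of cultures given vehicle only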; settings: S. cerevisiae sgs1 mgt1 strain, hits give high values
Summary of the method: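 Test agents were incubated with a DNA-repair-mutant yeast strain. Growth was then read and compared against vehicle-treated controls.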

[4] = NCI Yeast Anticancer Drug Screen. Data for the cln2 rad14 strain (AID 165);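 further: 0% = growth equal to vehicle treated cultures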; settings: S. cerevisiae cln2 rad14 strain, hits give high values
Summary of the method: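 Each compound was tested on cln2 rad14 yeast. Inhibition of growth was calculated against vehicle-exposed controls.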

[5] = NCI Yeast Anticancer Drug Screen. Data for the bub3 strain (AID 167); settings: S. cerevisiae bub3 mutant strain, hits give high values
Summary of the method: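 Yeast carrying a defined mutation is treated with each compound, and growth is compared with that of vehicle-exposed cells to give inhibition.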

[6] = NCI Yeast Anticancer Drug Screen. Data for the mlh1 rad18 strain (AID 175); settings: S. cerevisiae mlh1 rad18 strain growth inhibition, hits give high values
Summary of the method: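 Vehicle-treated cultures served as the reference for growth inhibition in a yeast strain carrying DNA damage repair alterations exposed to each compound.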

[7] = at 5.0 µM (retest, dose inferred, filed as 0.5)
[8] = at 50.0 µM (retest, dose inferred, filed as 5.0)

| SMILES | growth inhibition [1, 7] | growth inhibition [1, 8] | growth inhibition ([1]; at 50.0 µM) | growth inhibition [2, 7] | growth inhibition [2, 8] | growth inhibition ([2]; at 50.0 µM) | growth inhibition [3, 7] | growth inhibition [3, 8] | growth inhibition ([3]; at 50.0 µM) | growth inhibition [4, 7] | growth inhibition [4, 8] | growth inhibition ([4]; at 50.0 µM) | growth inhibition [5, 7] | growth inhibition [5, 8] | growth inhibition ([5]; at 50.0 µM) | growth inhibition [6, 7] | growth inhibition [6, 8] | growth inhibition ([6]; at 50.0 µM) |
| --- | --- | --- | --- | --- | --- | --- | --- | --- | --- | --- | --- | --- | --- | --- | --- | --- | --- | --- |
| CCCCCCCCCC(C)CC(=O)NCCCN(C)CCCCN(C)C (stereo not given) (tested in a mixture with another compound) | -24% | 67% | 88.8% (active) | 26% | 68% | 80.2% (active) | 35% | 93% (active) | 87% (active) | 28% | 27% | 62.1% | -17% | 86% (active) | 90.2% (active) | 34% | 76% (active) | 82.3% (active) |
| Cc1cc(Cl)c(O)c(C(=O)C(=O)C(O)c2ccc3c(c2)OCO3)c1 (stereo not given) | 98% (active) | 99% (active) | 87.9% (active) | 96% (active) | 99% (active) | 90% (active) | 37% | 99% (active) | 82.1% (active) | 58% | 99% (active) | 87.9% (active) | 64% | 94% (active) | 87.9% (active) | 38% | 99% (active) | 84.1% (active) |
| CC(=O)Oc1ccc(-c2ccccc2)cc1Br | 8% | 99% (active) | 93.6% (active) | -27% | 98% (active) | 96.2% (active) | 6% | 97% (active) | 91.5% (active) | 7% | 95% (active) | 85.1% (active) | 10% | 98% (active) | 94.2% (active) | 11% | 99% (active) | 98.1% (active) |
| CC(C)c1ccc(CN(CCO)Cc2ccc(C(C)C)cc2)cc1 | 7% | 84% (active) | 97.2% (active) | 3% | 88% (active) | 75.6% (active) | 6% | 95% (active) | 97.1% (active) | 7% | 87% (active) | 77.3% (active) | 7% | 97% (active) | 98.6% (active) | 8% | 91% (active) | 81.8% (active) |
| N#Cc1c(Cl)cc(Cl)n2c1nc1ccccc12 | 46% | 97% (active) | 91.2% (active) | 29% | 99% (active) | 94% (active) | 56% | 100% (active) | 93% (active) | 43% | 99% (active) | 91.7% (active) | 56% | 99% (active) | 91.3% (active) | 43% | 97% (active) | 92.3% (active) |
| CCC(=O)C(CCN(CC)CC)(CCN(CC)CC)c1ccccc1 | -1% | -5% | 87.5% (active) | -2% | -4% | 99.3% (active) | -2% | -4% | 42.4% | 3% | -8% | 71% (active) | 1% | -3% | 99.2% (active) | -2% | -7% | 97.8% (active) |
| CCCCOC(=O)c1nc(N(CC2CCCCC2)C(=O)NC)sc1NC(=O)NC | -3% | 92% (active) | 10.5% | -3% | 95% (active) | 0.85% | -18% | 97% (active) | 8.7% | -3% | 95% (active) | 1.6% | 0% | 95% (active) | -1.65% | 5% | 96% (active) | 29.2% |
| O=C1C(Cl)=C(Nc2ccc(S(=O)(=O)Nc3ccccn3)cc2)C(=O)c2ccccc21 | 99% (active) | 99% (active) | 99.3% (active) | 99% (active) | 99% (active) | 99.3% (active) | 96% (active) | 99% (active) | 99.2% (active) | 95% (active) | 99% (active) | 99.2% (active) | 99% (active) | 99% (active) | 98.7% (active) | 90% (active) | 99% (active) | 99.2% (active) |
| C[n+]1c(-c2ccc(/C=N\Nc3nnc(S)n3/N=C/c3ccc(-c4cn5ccccc5[n+]4C)cc3)cc2)cn2ccccc21 | 7% | 98% (active) | 94.5% (active) | -16% | 96% (active) | 92.9% (active) | 3% | 97% (active) | 95.8% (active) | 4% | 94% (active) | 92.1% (active) | 29% | 98% (active) | 93% (active) | 10% | 97% (active) | 96.8% (active) |
| C1CNC(CCNCCSCCNCCC2=NCCN2)=N1 | 10% | 90% (active) | 95.1% (active) | 1% | 75% (active) | 84.2% (active) | 5% | 87% (active) | 91.9% (active) | 5% | 72% (active) | 83.2% (active) | -2% | 89% (active) | 93.5% (active) | 1% | 91% (active) | 94.3% (active) |

From PubChem BioAssay (NCI)
